This is an account of results in PubChem BioAssay AID1508621 (National Center for Advancing Translational Sciences (NCATS), 2021).

Inconclusive results are not listed. A call without a number means that no potency is given here. The source made the active and inactive calls. Calls follow the shape of the dose curve; as a rule, active = well fitted inhibition curve with a large enough effect; inconclusive = small, poorly fitted or top-dose-only effect; inactive = no such curve, though single readings can be large or run the other way.
Potency is read from the fitted curve at half-maximal effect.

The test can be described thus: Confirmatory qHTS for Identification of Small Molecule Inhibitors of Huntingtin Promoter Activity. Also: nearly all actives have a fitted effect of over 65% in size. The conditions noted are these: HEK293 HTT promoter firefly luciferase reporter, 24 h; series mostly up to 57.5 µM. From the text: Assay Provider: Russell L. Margolis M.D.
Department Neurology, Johns Hopkins University School of Medicine, Baltimore, MD
Huntington's Disease (HD) is a neurodegenerative disorder caused by a CAG repeat expansion in exon 1 of huntingtin (HTT). While there are currently no disease-modifying treatments for HD, recent efforts have focused on development of nucleotide-based therapeutics to lower HTT expression. As an alternative to siRNA or oligonucleotide methods, we hypothesized that suppression of HTT expression might be accomplished by small molecules that either (1) directly decrease HTT expression by suppressing HTT promoter activity or (2) indirectly decrease HTT expression by increasing the promoter activity of HTT-AS, the gene antisense to HTT that appears to inhibit expression of HTT.
We developed and employed a high throughput screen for modifiers of HTT and HTT-AS promoter activity using luminescent reporter HEK293 cells; of the 52,041 compounds tested, we identified 898 replicable hits. We used a rigorous stepwise approach to assess compound toxicity and the capacity of the compounds to specifically lower huntingtin protein in 5 different cell lines, including HEK293 cells, HD lymphoblastoid cells, mouse primary neurons, HD iPSCs differentiated into cortical-like neurons, and HD hESCs. We found no compounds which were able to lower huntingtin without lowering cell viability in all assays, though the potential efficacy of a few compounds at non-toxic doses could not be excluded.
SEQUENCE No. (1, 2, 3, etc.); […] (e.g., Cells, Incubation, Reagent, etc.); VALUE and DESCRIPTION.
1; Reagent; 4 uL; 2,500 Hek293 luciferase reporter cells per wells
3; Compound; 23 nL; Control inhibitor / compound library
5; Reagent; 2.5 uL; Firefly Luc reagent; Dual-Glo Luciferase Reporter Assay System (Promega)
6; Time; 10 min; room temperature incubation
7; Detection; Luminescence; FLuc
NOTES (numbers refer to sequence above)
1; High-throughput screening, measuring luminescence from a Hek293 luciferase reporter, was performed in 1,536 well white-walled tissue-culture treated plates. 2,500 cells were plated in 4 uL of Opti-MEM per well using a Multidrop Combi Reagent Dispenser (ThermoFisher).
2; Assay plates were cultured for 24 hours.
3; Control inhibitor (PTC124; final concentration of 50 uM) and compound library (at final concentrations of 460 nM - 57.5 uM) were added to the assay plate using the Kalypsis Pintool Robotic System equipped with 1536 pinheads.
4; Cells were then incubated for 24 hours at 37C prior to luminescence measurements.
5; In all cases, luminescence was measured using the Dual-Glo Luciferase Reporter Assay System (Promega) following the manufacturer's instructions.
6; Room temperature incubation.
7; Luminescence signal was obtained using the PerkinElmer ViewLux plate reader. Results were normalized to vehicle control (0% activity) and zero RLU (-100% activity).
(In qHTS, concentration-response curves come from the screen itself.)
On to `COC(=O)C1=C(C)NC(C)=C(C(=O)OCC(C)=O)C1c1ccccc1[N+](=O)[O-]` (stereo not given), for which the Potency entry is “inactive”. As for `Cn1cnc(=N)c2[nH]cnc21`, the entry is “inactive”; as for `CC(C)Oc1ccc(C(=O)N(Cc2ccco2)c2ccccn2)cc1`, “inactive”. Regarding `Cc1ccc(S(=O)(=O)n2nc(-c3ccco3)nc2NCc2ccccc2Cl)cc1`, the Potency entry is “inactive”. As for `COc1ccccc1C1CC(=O)NC(C)=C1C(=O)OC1CCCCCC1` (stereo not given), the entry is “inactive”; as for `CCCCC(=O)Nc1cccc(-c2nc3ccccc3s2)c1`, “inactive”; as for `CCc1ccccc1-n1c(SCC(=O)Nc2ccc(C)cc2)nc2n[nH]c(C)c2c1=N`, 13.5 µM (active). As for `N#CCNC(=O)c1ccc(-c2ccnc(Nc3ccc(N4CCOCC4)cc3)n2)cc1`, the Potency result is “inactive”. Consider `Cn1c(=O)n(C)c2cc(NS(=O)(=O)c3ccccc3)c(NCc3ccccc3)cc21`, for which the Potency result is “inactive”.

`COc1cccc(-c2cn3c(n2)sc2cc(C(=O)NCc4cccs4)ccc23)c1`: the Potency entry was “inactive”. Consider `Cc1csc2nc(COC(=O)c3ccccc3NC(=O)c3ccccc3Cl)cc(=O)n12`, for which the Potency result was “inactive”.

Regarding `CCN(CC)CCOc1ccc(C(=C(Cl)c2ccccc2)c2ccccc2)cc1`, the Potency entry was “inactive”. With `CCS(=O)(=O)c1ncc(Cl)c(C(=O)NCc2ccc(OC)cc2)n1` the figure was 19 µM (active); with `O=C(c1ccc(CS(=O)c2ccccc2Cl)o1)N1CCN(c2cccc(C(F)(F)F)c2)CC1` (stereo not given), 3.38 µM (active); with `COc1ccc(Nc2nc(-c3ccc(C)cc3)nc3ccccc23)c(OC)c1`, “inactive”. As for `COc1ccccc1NC(=O)CN1C(=O)C(C)(C)c2ccccc21`, the entry is “inactive”; as for `CC(C)c1ccc(NC(=O)C2CCN(c3nc(-c4ccc(C(C)C)cc4)no3)CC2)cc1`, 0.0953 µM (active); as for `Cc1ccc(S(=O)(=O)Nc2cccc(-c3ccc(N4CCCCC4)nn3)c2)s1`, “inactive”. With `COc1cccc(CNC(=O)c2ccc3nc(N4CCCCC4)sc3c2)c1OC` the entry was “inactive”; with `COc1ccc(C(C)n2c(C)c3c(C)nnc(C)c3c2C)cc1` (stereo not given), “inactive”; with `CC(C)c1ccc(Cc2cnc(NC(=O)c3ccc4c(c3)CC(c3ccccc3)OC4=O)s2)cc1` (stereo not given), 3.79 µM (active). Take `O=C(Nc1ccc(Cl)c(Cl)c1)N(Cc1c[nH]c2ccccc12)C1CCCCC1`: the Potency result is “inactive”.

On to `O=C(CSc1nccn1Cc1ccco1)Nc1cc(C(F)(F)F)ccc1Cl`, for which the Potency result was “inactive”. With `O=c1cc(-c2ccccc2)oc2cc(O)cc(O)c12` the entry was “inactive”; with `COc1ccc(-n2c(/C=C/c3cccc4ccccc34)nc3ccccc3c2=O)cc1Cl`, “inactive”; with `CCOc1ccc(-n2c(/C=C/c3cccc(F)c3)nc3cc(OC)c(OC)cc3c2=O)cc1`, “inactive”.

On to `CCOc1ccc(C2=C(C(=O)CC)Sc3nncn3N2C(=O)CC)cc1`, for which the Potency result is “inactive”. With `Cc1ccc(C)c(OCCCC(C)(C)C(=O)O)c1` the entry was “inactive”; with `Cc1cccc(S(=O)(=O)Nc2cccc(-c3ccc(N4CCCCC4)nn3)c2)c1`, “inactive”; with `CCS(=O)(=O)N1CC(CC#N)(n2cc(-c3ncnc4[nH]ccc34)cn2)C1`, “inactive”.

As for `Cc1ccccc1C(=O)Nc1nc(-c2ccc(Br)cc2)ns1`, the Potency result was “inactive”. With `O=C(c1ccc2c(c1)N(Cc1ccccc1)C(=O)c1ccccc1S2(=O)=O)N1CCCCCC1` the entry was “inactive”; with `Cc1c(NS(C)(=O)=O)cccc1-c1nc2ccccc2s1`, “inactive”. As for `C1=CCOCc2cc(ccc2OCCN2CCCC2)Nc2nccc(n2)-c2cccc(c2)OCC1`, the figure is 9.53 µM (active); as for `CCCCc1nc2cc(C=CC(=O)NO)ccc2n1CCN(CC)CC`, “inactive”. With `CCCS(=O)(=O)NCCc1sc2nc(-c3ccc(F)cc3)nn2c1C` the entry was “inactive”; with `COc1cc2nc(N3CCCN(C)CC3)nc(NC3CCN(Cc4ccccc4)CC3)c2cc1OC`, 26.9 µM (active); with `COc1ccc(C(=O)Nc2cccc(-c3cn4ccsc4n3)c2)c(OC)c1`, “inactive”.

As for `CCCCOC(=O)c1ccc(NC(=O)c2sc3nc(C)cc(C)c3c2N)cc1`, the Potency is 12 µM (active).

`COc1ccc(-c2nc(N3CCOCC3)c3sc(CN(C)c4ncc(C(=O)NO)cn4)cc3n2)cn1`: the Potency result is “inactive”.
